Measured values published in PMC12136788.
Substitutions are numbered along the chain they refer to. In all, about 5,800 sequences were measured (“enrichment r”: median about 0.68, highest 2% from about 11 on). This excerpt belongs to a sample that is enriched for the highest values.

B1: chr1:150647640:150647741:-|3pUTR|ENSG00000143457|unk|FALSE|unique (ssRNA)
RNA: GGGAGUUCUACAGUCCGACGAUCAGAUUCAAUUACCUGGAUGUCAAAGUCCUAGAGCCAGAAAUAUAUUCUCUCAUCCCUCUUAGCAUUCUCUUGCUCCCUCAUUCACUAGGGCAAAUGUCUAAAUGAAGAAAAGUCUCUCUCCAACAGAGGAUUGAGCAUCA
B2: chr1:109062613:109062715:-|3pUTR|ENSG00000197780|unk|total|mutant (ssRNA)
RNA: GGGAGUUCUACAGUCCGACGAUCAGUUCUGAAUACACAGGUUUUGUGUGUAUUUACUCUAUGUAUUAAAUUAUUAUUGCCCUCCGUUUAAAGUAAGGAUUACAAUUGGAUUUAAGCCGAUCACUGAAUGUUAUUGUUUAUGAACAACAGAGGAUUGAGCAUCA
B3: chrX:80717640:80717741:-|CDS|ENSG00000165288|msi1|FALSE|unique (ssRNA)
RNA: GGGAGUUCUACAGUCCGACGAUCCUGAGAAGUCCAAACAUGGACAUAUCUUCUUCCCCAAACAUCAGGCUUCGAAGACAUAGUAGUCAAAUUGAAGGUGUUAGACAAAUGCAUAACAAUGCUCCUCGGAGCCAGAUGGCCACUCAACAGAGGAUUGAGCAUCA
B4: chr6:37331633:37331734:+|3pUTR|ENSG00000065491|unk|FALSE|unique (ssRNA)
RNA: GGGAGUUCUACAGUCCGACGAUCCCGUUCCCCUUCUGCCCCAGUCUGAGCCAGUGAGGGGUAGCUUUUUAAAACCAUUAUUCUAGAUGGAGGAGGCACUGAUGCUUGUAACUCUGGAAAGAGGCCUACACCCAAGGGCUAGGACAACAGAGGAUUGAGCAUCA
B5: chr9:91409354:91409467:-|CDS|ENSG00000165030|unk|total|mutant (ssRNA)
RNA: GGGAGUUCUACAGUCCGACGAUCAAUGAAAGACAGUGGCUACAAAGUUUCUGACCCAGAGAACUUGUAUUUGAAGCAGGGGACCGCAAACUUAUCUGCAGAGGUUGUCUCACUCAAGAGACUUACCGCCACACAACCAAUCUCCAACAGAGGAUUGAGCAUCA
B6: chr7:137879121:137879144:-|3pUTR|ENSG00000182158|msi1_unk|FALSE|overlapping (ssRNA)
RNA: GGGAGUUCUACAGUCCGACGAUCUAAUCCCCAACCUACUUUUAGUUUUUUUGUUUUUUUUUUAUGGUUAAAAGUAACUUUUGUAGUUUAAAAAAAUCUUUCCUCUUUCAUAUAAAUAAGAAGUGGAAAUUGCCUUUUUAUUGUCAACAGAGGAUUGAGCAUCA
B7: chr2:224511460:224511569:-|CDS|ENSG00000036257|unk|FALSE|bound_elsewhere (ssRNA)
RNA: GGGAGUUCUACAGUCCGACGAUCGAAAGCCAGAAAUUUUUAGCAGAAAAUAGUGCUUCAGUAUAUAUAAAGAAAGUAGAAGCUAGAAUUAAUGAAGAAAUAGAACGAGUGAUGCACUGCCUUGACAAAUCAACGGAAGAACCACAACAGAGGAUUGAGCAUCA
B8: chr7:107202531:107202632:-|3pUTR|ENSG00000164597|msi1|FALSE|unique (ssRNA)
RNA: GGGAGUUCUACAGUCCGACGAUCUAUUCUGAGAACUCAUAAAUAAAAUUCAGCCAAGAUUAAUCAAUCAAUCAAUCAAUCAGUAGACGUCAGAGAUAAGCAACUUUUUUUUCCAUUUAUUUGAAAUAAUAUACAAGAAUAUAGCAACAGAGGAUUGAGCAUCA
B9: chr19:35623609:35623710:+|3pUTR|ENSG00000249115|unk|FALSE|unique (ssRNA)
RNA: GGGAGUUCUACAGUCCGACGAUCGCCUUCUAGUUUGUAUAGUUUCUUUUUUUACAUGUAAAUCAGCCAUUUGGAAUUUAUCCUAGCACAUGGAUCCAAUUUUGUCUUAUUUUACAUAUAUCCUAGUAGCACUUACUGAAAUUCCAACAGAGGAUUGAGCAUCA
B10: chr7:137879121:137879144:-|3pUTR|ENSG00000182158|msi1_unk|total|mutant (ssRNA)
RNA: B6 RNA with U42C, A43C, U83C, A84C
B11: chr11:85958428:85958534:-|3pUTR|ENSG00000073921|unk|FALSE|unique (ssRNA)
RNA: GGGAGUUCUACAGUCCGACGAUCAGAAACAAUAACUGAAAUUAACUUUUCUUUUUUUAAAAAAAAUUAUAUUCAGUUUGCAGUAGACAUUCCUUAAGUAUUUGUAUUUAUUUAUGAUUAUCAAUUUUACAUAACAUUAAUAUUCAACAGAGGAUUGAGCAUCA
B12: chr8:11323570:11323671:+|3pUTR|ENSG00000104643|unk|FALSE|unique (ssRNA)
RNA: GGGAGUUCUACAGUCCGACGAUCGAGCAUACAUAUACAAUGUGUUUCAAAUGCUGCUUGUAAAAUUAAACCAUCAUCUAGAAUAGAGUUAAUUUAUUAUAAUCAAGCUACAAAUAGGUUUUCUUAAACCAGAGAUGCACUGCCCAACAGAGGAUUGAGCAUCA
B13: chr3:44647099:44647200:+|3pUTR|ENSG00000186448|msi1|FALSE|unique (ssRNA)
RNA: GGGAGUUCUACAGUCCGACGAUCAUUUGUAUGUAAACUACAUAAAGAACUUUCCAAAUUUAACAGUAAUAAGUAAAUACAAUUAGAAAAUAAGCAAAAGACAGACAUUUCACUGAAGUAUAGAUAGCAAAUAAGCAAAUGAAACAACAGAGGAUUGAGCAUCA
B14: ENSG00000198589:be:win_3201|CDS|ENSG00000198589|bound_else_gene|NA|bound_elsewhere_windowed (ssRNA)
RNA: GGGAGUUCUACAGUCCGACGAUCAACUGGCAAAGAUUCAAUGACUGUCAGUGAAGUAACUGCUUCUAUAAGUUCUCCUUCAGAAGAGGAUGCCUCAGAGAUGCCAGAAUUCUUGGAUAAAUCUAUAGUAGAGGAAGAGGAAGACAACAGAGGAUUGAGCAUCA
B15: chr10:73917138:73917420:+|3pUTR|ENSG00000122861|msi1|FALSE|unique (ssRNA)
RNA: GGGAGUUCUACAGUCCGACGAUCGGAAUGUAUUAUUCUGCAGCAUGACCUGUGACCAGCACUGUCUCAGUUUCACUUUCACAUAGAUGUCCCUUUCUUGGCCAGUUAUCCCUUCCUUUUAGCCUAGUUCAUCCAAUCCUCACUCAACAGAGGAUUGAGCAUCA
B16: ENSG00000186472:stop:overlap|stop_codon|ENSG00000186472|stop_codon|NA|stop_codon (ssRNA)
RNA: GGGAGUUCUACAGUCCGACGAUCUUUCUUGUAAAUGGAAAUUUUAUCAUGUGUAUAGAUUCUGUAGCAUGCUUUUCUUUAUUUAGUUUUACUUUAUUCCUUUAUUGUUCUGUUUCUUGAUUGUUUGCUUGAUUUGUUUGGUGUCAACAGAGGAUUGAGCAUCA
B17: chr11:43342853:43342954:+|3pUTR|ENSG00000166181|msi1|FALSE|unique (ssRNA)
RNA: GGGAGUUCUACAGUCCGACGAUCCUAGUUCUGCUGAUAAAGAUCAUCAGUUUUGAAAGGUUACUGAUUUUCCUCUUCCCUCUUAGUUUUUUACCCAAUAUAUGGAGAAGAGUAAUGGUCAAUCUUAACAUUUUGUUUUAAUUGCAACAGAGGAUUGAGCAUCA

These binders were tested against T1, UNK ZnF1-6 (called full-length) (human, UniProt Q9C0B0 30-357) (assay: nsRBNS (natural sequence RNA bind-n-seq); RBNS binding buffer (assumed for nsRBNS): 25 mM Tris pH 7.5, 150 mM KCl, 3 mM MgCl2, 0.01% Triton X-100, 500 ug/ml BSA, 20 U/ml SUPERase-In, 4 C; UNK is unkempt and MSI1 is Musashi-1; names of the RNAs are library labels; protein concentration not given here; high values mean tight binding).
T1 sequence: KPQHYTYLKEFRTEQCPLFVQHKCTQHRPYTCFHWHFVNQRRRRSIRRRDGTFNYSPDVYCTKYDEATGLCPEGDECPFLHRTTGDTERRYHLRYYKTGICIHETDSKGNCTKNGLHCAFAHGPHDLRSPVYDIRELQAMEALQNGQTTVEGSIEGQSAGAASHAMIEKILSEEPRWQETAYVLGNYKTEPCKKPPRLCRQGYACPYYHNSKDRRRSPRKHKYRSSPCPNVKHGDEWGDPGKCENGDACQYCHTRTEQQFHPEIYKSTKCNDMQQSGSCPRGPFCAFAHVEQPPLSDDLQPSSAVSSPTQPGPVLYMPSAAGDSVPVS

Binder | binding signal
B1 | 0.623 enrichment R
B2 | 0.999 enrichment R
B3 | 0.592 enrichment R
B4 | 2.05 enrichment R
B5 | 0.615 enrichment R
B6 | 14.9 enrichment R
B7 | 16.7 enrichment R
B8 | 2.67 enrichment R
B9 | 14.9 enrichment R
B10 | 0.762 enrichment R
B11 | 2.18 enrichment R
B12 | 2.54 enrichment R
B13 | 162 enrichment R
B14 | 0.614 enrichment R
B15 | 1.54 enrichment R
B16 | 0.541 enrichment R
B17 | 3.5 enrichment R
